Mcl1-Noxa inh = disrupts binding of human Mcl-1 to Noxa peptide. Q07820. TR-FRET Mcl-1/Noxa peptide binding, 2 h. inhibition, % at 21.7 µM. 220,000 tested, 1.5% active. AID 1022;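 active = compounds that cut the protein-peptide binding signal by more than 50% relative to plate controls in a single-dose test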;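 also: His-tagged Mcl-1 with rhodamine Noxa BH3 peptide and terbium anti-His antibody; 0% = Mcl-1 plus Noxa peptide wells and 100% = peptide-only wells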
GLD-1 RNA inh = GLD-1-TGE RNA interaction inhibition (C. elegans); Q17339; purified GLD-1 + fluorescein TGE RNA, fluorescence polarization; inhibition, % at 5.96 µM; 320,000 tested, 0.44% active;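 active = percent inhibition above a per-plate cutoff, the plate mean of test compounds plus 3 SD, cut at about 30% in these data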;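 also: 0% = DMSO wells with GLD-1 and probe and 100% = wells lacking GLD-1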
MCL1 BIM primary = MCL1-BIM-BH3 interaction inhibition (human); GST-MCL1 / FITC-Bim-BH3 fluorescence polarization; inhibition, % at 10.9 µM; 320,000 tested, 0.68% active;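 active = inhibition above the mean inhibition of all tested compounds plus 3 SD, set per campaign, cut at about 40% in these data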;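 also: 0% = DMSO wells and 100% = unlabeled Bim-BH3 peptide control; higher means more loss of mP so more displacement of Bim peptide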
Mcl-1 Bim block = human Bim-Mcl-1 interaction inhibition; Q07820; Bead-based flow cytometry, Bim peptide-Mcl-1 binding; inhibition, % at 10 µM; 190,000 tested, 0.1% active; in the data active = inhibition above about 40%;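 also: 0% = no compound tracer wells and 100% = peptide blocker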
BCLXL inh = Bcl-xL (human) inhibition | Q07817 | GST-Bcl-xL / FITC-Bim BH3 peptide fluorescence polarization | inhibition, % at 10.9 µM | 320,000 tested, 0.7% active | AID 2129;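 active = inhibition above the mean of all tested compounds plus 3 SD, cutoff set per campaign, cut at about 30% in these data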;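 also: 0% = DMSO wells and 100% = unlabeled Bim-BH3 peptide competitor; inhibitors lower millipolarization by displacing the labeled peptide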
Target sequence (Q07817 whole entry, looked up): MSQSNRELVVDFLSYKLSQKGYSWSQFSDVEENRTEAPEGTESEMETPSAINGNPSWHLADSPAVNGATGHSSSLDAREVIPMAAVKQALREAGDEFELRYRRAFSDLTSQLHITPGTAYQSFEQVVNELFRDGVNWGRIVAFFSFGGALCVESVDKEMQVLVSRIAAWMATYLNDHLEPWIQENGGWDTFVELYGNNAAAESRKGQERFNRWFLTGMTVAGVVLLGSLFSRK
Mcl1 Bid PPI = disrupts binding of human Mcl-1 to Bid peptide. TR-FRET Mcl-1/Bid-Dy647 peptide binding, 1536-well. inhibition, % at 21.7 µM. 220,000 tested, 0.97% active. AID 1021;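 active = compounds that cut the binding signal by more than half at the single screening dose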;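 also: His-tagged Mcl-1 with europium anti-His antibody binding Bid BH3 peptide; 0% = Mcl-1 plus peptide wells and 100% = peptide-only wells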
BCLXL inh confirm = Bcl-xL (human) inhibition, MCL1 counter-screen confirmation | shares compounds with MCL1 BIM primary | GST-Bcl-xL / FITC-Bim BH3 peptide FP binding | inhibition, % at 10.9 µM | 1,700 tested, 54% active | AID 2166;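 active = inhibition above a cutoff equal to the mean inhibition of all tested compounds plus 3 SD, cut at about 30% in these data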;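 also: 0% = DMSO wells and 100% = unlabeled Bim BH3 control peptide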
MCL1 BIM confirm = confirmation of human MCL1 and BIM-BH3 interaction inhibitors. shares compounds with MCL1 BIM primary. GST-MCL1 / FITC-Bim-BH3 fluorescence polarization. inhibition, % at 10.9 µM. 1,700 tested, 61% active. AID 2168;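 active = inhibition above the average of all tested compounds plus 3 SD, cut at about 40% in these data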;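 also: 0% = DMSO wells and 100% = unlabeled Bim-BH3 control peptide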
GLD1 RNA confirm = GLD-1 TGE RNA interaction inhibition, confirmation; inhibition, % at 5.96 µM; shares compounds with GLD-1 RNA inh; GLD-1/FL-TGE RNA fluorescence polarization, biochemical; 550 tested, 10% active;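 active = average inhibition across triplicates above the hit cutoff set in the primary screen, cut at about 32% in these data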;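 also: 0% = GLD-1 with RNA probe and DMSO and 100% = wells lacking GLD-1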
Active calls of the source: *; x = not tested or not shown. A selection: hits, their analogues and other compounds. The true share with any hit is near 2.3%.

SMILES	Mcl1-Noxa inh	GLD-1 RNA inh	MCL1 BIM primary	Mcl-1 Bim block	BCLXL inh	Mcl1 Bid PPI	BCLXL inh confirm	MCL1 BIM confirm	GLD1 RNA confirm
CN1C(=O)N(C)C(=O)C2(Cc3cc(NC(=O)c4ccccc4)ccc3N3CCCC32)C1=O (stereo not drawn)	x	-5	-3	x	7	x	x	x	x
CN1C[C@H](CNC(=O)OCc2ccccc2)C[C@@H]2c3cccc4c3c(cn4C)C[C@H]21	6	53*	67*	0	52*	-18	24	39	6
CN1C[C@H](CO)C[C@@H]2c3cccc4[nH]cc(c34)C[C@H]21	x	22	17	x	20	x	x	x	x
CCC(CO)NC(=O)C1C=C2c3cccc4[nH]cc(c34)CC2N(C)C1 (stereo not drawn)	17	35*	47*	x	47*	-143	96*	111*	9
Cc1c(C(=O)Nc2ccccc2)c2cc(O)ccc2n1Cc1ccccc1	x	8	6	x	1	x	x	x	x
CC(=NCCC1=CCCCC1)c1c(O)n(C)c(=O)n(C)c1=O	14	7	0	3	2	1	x	x	x
C=CCN1CC[C@@]2(C)c3cc(O)ccc3CC1[C@@H]2C	11	3	5	x	8	18	x	x	x
OCCNc1c2c(nc3ccccc13)CCCC2	-11	4	0	1	3	-8	x	x	x
C[n+]1c2ccccc2nc2ccc(NCCO)cc21	x	34*	82*	x	73*	x	78*	84*	14
CC(C)(C)c1ccc(C(=O)C2CCCN(C3CCC3)C2)cc1 (stereo not drawn)	-3	-8	5	-2	3	-7	x	x	x
CN(C)C1C(=O)C(C(N)=O)=C(O)C2(O)C(=O)C3=C(O)c4c(O)cccc4C(C)(O)C3C(O)C12 (stereo not drawn)	x	44*	105*	x	51*	x	33*	84*	0
CN1C(=O)C2C[C@@]3(Br)c4ccccc4N(OOSc4ccccc4)[C@H]3N2C(=O)[C@@H]1Cc1ccccc1 (stereo partly drawn)	x	32*	-1	x	1	x	x	x	3
COC(=O)C1=C(c2cc3ccccc3s2)C[C@@H]2CC[C@H]1N2C(=O)N1CCCCC1	x	5	1	x	-2	x	x	x	x
COC(=O)C1=C(c2ccc(S(C)(=O)=O)cc2)C[C@@H]2CC[C@H]1N2C(=O)NCCS(C)=O (stereo partly drawn)	x	6	-1	x	3	x	x	x	x
S=P(NC1CCCCC1)(N1CC1)N1CC1	7	35*	48*	x	50*	4	x	x	1
CC(=NCCC1=CCCCC1)c1c(O)[nH]c(=O)[nH]c1=O	3	37*	8	1	4	-20	x	x	-3
COC(=O)C1C=C2c3cccc4[nH]cc(c34)CC2N(C)C1 (stereo not drawn)	46	x	x	x	x	-36	x	x	x
CN1CC[C@@]2(C)c3cc(O)ccc3N(C)C2O1 (stereo partly drawn)	x	39*	21	x	26	x	x	x	2
CC[C@@H](CO)NC(=O)[C@@H]1C=C2c3cccc4c3c(cn4C)C[C@H]2N(C)C1	19	112*	171*	2	143*	1	29	42*	18

Screens (PubChem)
